In PubChem BioAssay (EPA / NIEHS):
Inconclusive results are not listed. Some structures have more than one record in an assay (separate samples or runs), and their calls can disagree. The source made the active and inactive calls. How the source made its calls, unless noted: active means hit-call score of the fitted dose curve at least 0.9, where 1 is the maximum; inactive means score below 0.9.

How the values were obtained:
[1] = ATG_CRE_CIS: Attagene CIS-FACTORIAL HepG2 Assay for human cAMP Responsive Element (CRE) binding protein 3 (AID 2282926); conditions: HepG2 CRE cis-reporter, Attagene multiplexed mRNA; actives raise or lower the signal
Method in brief: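 Multiplexed transcription-unit reporters transfected into HepG2; 24 h dosing; RT-PCR/capillary electrophoresis fluorescence read-out; bidirectional fit vs DMSO.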

[2] = ATG_DR4_LXR_CIS: Attagene CIS-FACTORIAL HepG2 Assay for human Liver X Receptor (LXR), DR4 submotif (AID 2282929); conditions: HepG2 Attagene DR4 cis-reporter, mRNA transcription; actives raise or lower the signal
Method in brief: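 Readout: reporter transcript fluorescence after RT-PCR and capillary electrophoresis, fitted bidirectionally against DMSO controls. Human HepG2 liver cells carried transiently transfected multiplexed reporter constructs; endogenous transcription factor activity measured 24 h post-dosing.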

[3] = ATG_AP_1_CIS: Attagene CIS-FACTORIAL HepG2 Assay for human Activator Protein 1 (AP-1) (AID 2282931); conditions: HepG2 Attagene cis-factorial AP-1 reporter mRNA; actives raise or lower the signal
Method in brief: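 Reporter transcripts were measured 24 h after dosing by RT-PCR and capillary electrophoresis of fluorescent fragments. Cells: HepG2 carrying transfected cis-regulated reporter constructs reading endogenous factor activity. Gain or loss fitted against DMSO.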

[4] = ATG_ISRE_CIS: Attagene CIS-FACTORIAL HepG2 Assay for human Interferon Regulatory Factor 1 (IRF1) binding to an Interferon-Stimulated Response Element (ISRE) (AID 2282948); conditions: HepG2 ISRE cis-reporter (Attagene), mRNA transcription readout; actives raise or lower the signal
Method in brief: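 Quantitation relies on labelled RT-PCR fragments separated by capillary electrophoresis. Human HepG2 cells bearing cis-promoter reporter constructs were treated 24 h; DMSO served as baseline for bidirectional fitting.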

[5] = ATG_M_06_CIS: Attagene CIS-FACTORIAL HepG2 Assay for M06 Transcription Factor (Internal Marker) (AID 2282950); conditions: HepG2 Attagene CIS-FACTORIAL M06 internal marker reporter; actives raise or lower the signal
Method in brief: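 Read-out is fluorescence of labelled reporter cDNA fragments resolved by capillary electrophoresis after RT-PCR. Cells: HepG2 carrying transfected cis-promoter reporter units, treated 24 h. Gain or loss of signal fitted relative to DMSO.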

[6] = target: Heat shock factor protein 1 (Homo sapiens) (UniProt Q00613); assay: ATG_HSE_CIS: Attagene CIS-FACTORIAL HepG2 Assay for human Heat Shock Transcription Factor 1 (HSE) (AID 2282953); conditions: HepG2 HSE cis-reporter, Attagene RNA transcription; actives raise or lower the signal
Method in brief: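 HepG2, transient MRTU transfection, cis-promoter reporters (endogenous TF activity). 24 h compound. RNA → oligo(dT) RT → PCR → 6-FAM primer extension → HpaI cut → CE. Bidirectional fit vs DMSO.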

[7] = target: Paired box protein Pax-6 (Homo sapiens) (UniProt P26367); assay: ATG_Pax6_CIS: Attagene CIS-FACTORIAL HepG2 Assay for human Paired Box 6 (PAX6) (AID 2282956); conditions: HepG2 CIS-FACTORIAL PAX6 reporter transcription, RNA readout; actives raise or lower the signal
Method in brief: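 After twenty-four hours of chemical exposure, transfected HepG2 cells are harvested for RNA. Cis-promoter reporter transcripts are amplified, fluorescently labelled and sized by capillary electrophoresis, with gain and loss of signal scored against DMSO.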

[8] = ATG_SREBP_CIS: Attagene CIS-FACTORIAL HepG2 Assay for human Sterol Regulatory Element Binding (SREBP) (AID 2282962); conditions: HepG2 Attagene cis-factorial SREBP reporter, mRNA; actives raise or lower the signal
Method in brief: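 Twenty-four hours after chemical dosing of transfected HepG2 cultures, reporter RNA was converted to cDNA, amplified, end-labelled with 6-FAM and resolved by capillary electrophoresis. Responses were fitted relative to DMSO.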

[9] = ATG_TA_CIS: Attagene CIS-FACTORIAL HepG2 Assay for human TA Basal Promoter (AID 2282964); conditions: HepG2 Attagene CIS-factorial TA basal promoter reporter; actives raise or lower the signal
Method in brief: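 Read-out: fluorescent reporter-transcript fragments resolved by capillary electrophoresis after RT-PCR and HpaI digestion. Source: HepG2 cells carrying transiently transfected multi-reporter cis constructs, treated 24 h. Endpoint fitted bidirectionally relative to DMSO.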

[10] = ATG_TCF_b_cat_CIS: Attagene CIS-FACTORIAL HepG2 Assay for human T-Cell-Factor with beta-catenin (TCF/b-cat) (AID 2282965); conditions: HepG2 TCF/beta-catenin cis-reporter transcription, actives raise or lower the signal
Method in brief: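 Using capillary electrophoresis as the read-out, labelled reporter cDNA fragments from transiently transfected HepG2 were sized and quantified. Exposure lasted 24 hours; activity in either direction was referenced to DMSO.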

[11] = ATG_TGFb_CIS: Attagene CIS-FACTORIAL HepG2 Assay for human Transforming Growth Factor (TGF) (AID 2282967); conditions: HepG2 Attagene CIS TGFb reporter, mRNA transcription; actives raise or lower the signal
Method in brief: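 Transient MRTU transfection of HepG2 (FuGene 6). Dose 24 h. TriZol RNA, oligo(dT) RT, PCR, 6-FAM primer extension, HpaI cut, CE. Bidirectional fit, DMSO = baseline.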

[12] = ATG_NFI_CIS: Attagene CIS-FACTORIAL HepG2 Assay for human Nuclear Factor I (NFI) (AID 2282989); conditions: HepG2 cis-regulatory reporter, NFI response element transcription; actives raise or lower the signal
Method in brief: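 Transient MRTU transfection of HepG2 → 24 h chemical dosing → total RNA, oligo(dT) RT → PCR, 6-FAM primer extension, HpaI cut → capillary electrophoresis. Endpoint fitted bidirectionally relative to DMSO.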

[13] = ATG_NRF2_ARE_CIS: Attagene CIS-FACTORIAL HepG2 Assay for human Nuclear Factor Erythroid 2 Related Factor 2 (NFR2) response to Antioxidant Response Elements (ARE) (AID 2282992); conditions: HepG2 Attagene ARE/NRF2 reporter, transcription factor activity; actives raise or lower the signal
Method in brief: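 Cis-factorial assay: transfected HepG2 reporter library, 24 h dosing, mRNA readout via RT-PCR/CE; DMSO-referenced bidirectional analysis.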

[14] = ATG_Oct_MLP_CIS: Attagene CIS-FACTORIAL HepG2 Assay for human Octamer-Binding Transcription Factor (Oct) (AID 2282993); conditions: HepG2 Attagene cis-factorial Oct reporter, mRNA; actives raise or lower the signal
Method in brief: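 Transient MRTU transfection of HepG2 → 24 h compound treatment → RNA isolation, reverse transcription, PCR → 6-FAM primer extension, HpaI digest → capillary electrophoresis. Activity fitted both directions against DMSO.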

[15] = read-out: Interleukin-8 (IL8), CXCL8 (gene 3576); assay: BSK_3C_IL8: BioMAP Diversity Plus: 3C Assay for Interleukin-8 (IL8) Biomarker Activity (AID 2283020); conditions: primary human endothelial cells (HUVEC); actives raise or lower the signal
Method in brief: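 Primary human umbilical vein endothelial cells were dosed for 24 h. IL-8 was quantified by ELISA and fitted bidirectionally against DMSO. Cytotoxicity was assessed in parallel cultures by SRB staining at 560 nm.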

[16] = read-out: Thrombomodulin, THBD (gene 7056); assay: BSK_3C_Thrombomodulin: BioMAP Diversity Plus: 3C Assay for Thrombomodulin Biomarker Activity (AID 2283029); conditions: primary human endothelial cells (HUVEC); actives raise or lower the signal
Method in brief: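 Human umbilical vein endothelial cells were exposed to chemicals for 24 h; cell-surface thrombomodulin quantified by ELISA, with bidirectional fitting against DMSO baseline.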

[17] = read-out: Vascular endothelial growth factor receptor 2 (Homo sapiens) (UniProt P35968); assay: BSK_4H_VEGFRII: BioMAP Diversity Plus: 4H Assay for Vascular endothelial growth factor receptor 2 (VEGFR2) Biomarker Activity (AID 2283031); conditions: primary human endothelial cells (HUVEC); actives raise or lower the signal
Method in brief: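 Measured by ELISA after 24 h of compound treatment: VEGFR2 on primary human umbilical vein endothelial cells, fitted in both directions relative to DMSO. Parallel cultures received SRB staining (560 nm) for overt cytotoxicity.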

[18] = read-out: Vascular cell adhesion molecule 1 (VCAM1), VCAM1 (gene 7412); assay: BSK_CASM3C_VCAM1: BioMAP Diversity Plus: CASM3C Assay for Vascular cell adhesion molecule 1 (VCAM1) Biomarker Activity (AID 2283055); conditions: primary human coronary artery smooth muscle cells; actives raise or lower the signal;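 further: VCAM-1 protein level quantified by ELISA on the cells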
CD40, CD40 (gene 958) = assay: BSK_SAg_CD40: BioMAP Diversity Plus: SAg Assay for CD40 Biomarker Activity (AID 2283088); conditions: primary human HUVEC with PBMC; actives raise or lower the signal
Method in brief: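 CD40 is measured by fluorescence ELISA in an endothelial/PBMC primary human co-culture at 24 h post-dose. Fitting is bidirectional, DMSO baseline. Parallel SRB staining (560 nm) flags cytotoxicity.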

[19] = target: bovine Estrogen Receptor (ER), ESR1 (gene 407238) (UniProt P49884); assay: NVS_NR_bER: NovaScreen (NVS) Nuclear Receptor Binding Assay for bovine Estrogen Receptor (ER) (AID 2283345; active means hit-call score of the fitted dose curve at least 0.9, where 1 is the maximum;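 further: actives lower the bound radioligand count which means they displace the ER ligand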)
Method in brief: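 Scintillation counting of displaced radioligand gave the readout; bovine uterine membrane extract supplied the receptor. Measured 18 h post-dose, normalized to DMSO baseline. Single 25 uM duplicate screen preceded concentration-response follow-up.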

Chain of Heat shock factor protein 1 (Homo sapiens) (Q00613 whole entry, looked up): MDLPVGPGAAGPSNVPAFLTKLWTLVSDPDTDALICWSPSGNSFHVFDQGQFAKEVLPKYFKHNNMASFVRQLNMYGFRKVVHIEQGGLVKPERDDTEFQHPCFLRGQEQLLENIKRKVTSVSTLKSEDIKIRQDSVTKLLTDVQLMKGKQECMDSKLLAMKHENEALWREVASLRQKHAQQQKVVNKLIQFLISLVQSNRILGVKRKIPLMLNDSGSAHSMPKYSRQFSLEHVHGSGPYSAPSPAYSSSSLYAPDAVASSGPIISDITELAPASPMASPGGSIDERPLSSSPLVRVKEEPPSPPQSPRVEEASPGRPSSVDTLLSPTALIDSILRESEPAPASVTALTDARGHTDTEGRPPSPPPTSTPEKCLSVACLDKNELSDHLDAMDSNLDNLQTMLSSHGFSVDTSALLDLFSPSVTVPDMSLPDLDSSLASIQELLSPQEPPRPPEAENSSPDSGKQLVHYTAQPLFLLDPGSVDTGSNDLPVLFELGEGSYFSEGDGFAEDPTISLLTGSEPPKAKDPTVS
Chain of Paired box protein Pax-6 (Homo sapiens) (P26367 whole entry, looked up): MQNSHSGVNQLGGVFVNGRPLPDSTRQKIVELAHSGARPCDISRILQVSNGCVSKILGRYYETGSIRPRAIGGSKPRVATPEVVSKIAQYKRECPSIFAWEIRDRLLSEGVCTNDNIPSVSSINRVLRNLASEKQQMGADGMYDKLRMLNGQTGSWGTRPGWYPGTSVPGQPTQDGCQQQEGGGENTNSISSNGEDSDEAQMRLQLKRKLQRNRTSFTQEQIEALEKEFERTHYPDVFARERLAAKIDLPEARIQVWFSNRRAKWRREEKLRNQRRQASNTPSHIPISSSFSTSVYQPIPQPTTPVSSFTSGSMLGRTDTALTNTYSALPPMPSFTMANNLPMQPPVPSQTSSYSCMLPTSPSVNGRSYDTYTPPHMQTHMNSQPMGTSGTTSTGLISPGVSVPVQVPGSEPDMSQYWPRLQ
Chain of bovine Estrogen Receptor (ER), ESR1 (gene 407238) (P49884 whole entry, looked up): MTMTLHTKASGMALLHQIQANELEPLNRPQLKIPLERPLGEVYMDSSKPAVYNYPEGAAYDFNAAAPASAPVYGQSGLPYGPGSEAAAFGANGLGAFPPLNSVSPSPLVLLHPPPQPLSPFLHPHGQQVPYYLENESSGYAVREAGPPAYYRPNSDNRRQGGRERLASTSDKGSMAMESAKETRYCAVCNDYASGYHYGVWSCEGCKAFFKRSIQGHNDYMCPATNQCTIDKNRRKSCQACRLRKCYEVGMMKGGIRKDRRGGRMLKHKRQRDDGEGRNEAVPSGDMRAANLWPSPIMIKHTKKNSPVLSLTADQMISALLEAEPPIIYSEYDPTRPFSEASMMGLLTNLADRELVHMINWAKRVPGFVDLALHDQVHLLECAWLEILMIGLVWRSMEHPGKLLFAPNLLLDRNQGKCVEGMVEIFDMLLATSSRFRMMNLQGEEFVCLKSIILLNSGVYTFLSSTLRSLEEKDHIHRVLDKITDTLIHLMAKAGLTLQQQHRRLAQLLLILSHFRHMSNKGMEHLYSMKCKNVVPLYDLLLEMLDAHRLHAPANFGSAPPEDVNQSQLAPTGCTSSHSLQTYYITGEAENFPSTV

CO[Si](CCCNCCN)(OC)OC
outcome [1]: inactive | outcome [2]: inactive | outcome [3]: inactive | outcome [4]: inactive | outcome [5]: inactive | outcome [6]: inactive | outcome [7]: inactive | outcome [8]: inactive | outcome [9]: inactive | outcome [10]: inactive | outcome [11]: inactive | outcome [12]: inactive | outcome [13]: inactive | outcome [14]: inactive

O=C(O)c1cc(Cl)cc(Cl)c1O
outcome [1]: inactive | outcome [2]: inactive | outcome [3]: inactive | outcome [4]: inactive | outcome [5]: inactive | outcome [6]: inactive | outcome [7]: inactive | outcome [8]: inactive | outcome [9]: inactive | outcome [10]: inactive | outcome [11]: inactive | outcome [12]: inactive | outcome [13]: inactive | outcome [14]: inactive

CC(=O)OC(C)(C)Cc1ccccc1
outcome [1]: inactive | outcome [2]: inactive | outcome [3]: inactive | outcome [4]: inactive | outcome [5]: inactive | outcome [6]: inactive | outcome [7]: inactive | outcome [8]: inactive | outcome [9]: inactive | outcome [10]: inactive | outcome [11]: inactive | outcome [12]: inactive | outcome [13]: inactive | outcome [14]: inactive

COc1ccccc1Oc1c(NS(=O)(=O)c2ccc(C(C)(C)C)cc2)nc(-c2ncccn2)nc1OCCO
outcome [15]: inactive | outcome [16]: inactive | outcome [17]: inactive | AC50 [18]: 10 µM (active) | outcome [18]: inactive | AC50 (CD40, CD40 (gene 958)): 20 µM (active) | outcome (CD40, CD40 (gene 958)): inactive

CCCCCCCCCCCCSC#N
outcome [19]: inactive

CC(C)(C)NC(=O)[C@@H]1CN(Cc2cccnc2)CCN1C[C@@H](O)C[C@@H](Cc1ccccc1)C(=O)N[C@H]1c2ccccc2C[C@H]1O
outcome [1]: inactive | outcome [2]: inactive | outcome [3]: inactive | outcome [4]: inactive | outcome [5]: inactive | outcome [6]: inactive | outcome [7]: inactive | outcome [8]: inactive | outcome [9]: inactive | outcome [10]: inactive | outcome [11]: inactive | outcome [12]: inactive | outcome [13]: inactive | outcome [14]: inactive

COc1cccc(OC)c1C(=O)O
outcome [1]: inactive | outcome [2]: inactive | outcome [3]: inactive | outcome [4]: inactive | outcome [5]: inactive | outcome [6]: inactive | outcome [7]: inactive | outcome [8]: inactive | outcome [9]: inactive | outcome [10]: inactive | outcome [11]: inactive | outcome [12]: inactive | outcome [13]: inactive | outcome [14]: inactive
